From ChEMBL document CHEMBL1157539, “Thousands of chemical starting points for antimalarial lead identification” (Nature, 2010) come the findings set out here.

Molecules are shown by their SMILES.

For the test, the system named is Plasmodium falciparum. Kind of test: GSK_TCMDC: Inhibition of Plasmodium falciparum 3D7 in whole red blood cells, using parasite LDH activity as an index of growth. Test compounds present at 2uM. Format: functional.
One may read the Inhibition as how much of the control response was suppressed. A low value points to a response near the control. On to `COc1ccc(-c2nc3cccnc3n2CC(=O)Nc2cc(Cl)c(Cl)cc2Cl)c(OC)c1`, for which the Inhibition was 100%.

Take `Cl.c1cc(-c2cc3ccc(C4=NCCN4)cc3[nH]2)ccc1C1=NCCN1`: the Inhibition is given as 97%.

With `C[C@H](Cc1ccc(OCCCOc2ccc(C[C@@H](C)NC[C@H](O)c3cccc(Cl)c3)cc2)cc1)NC[C@H](O)c1cccc(Cl)c1.Cl`, the Inhibition stood at 99%.

Regarding `O=C(Nc1cccc(CN2CCN(Cc3ccc(O)cc3)CC2)c1)c1cccc(C(F)(F)F)c1.O=C(O)C(F)(F)F`, the Inhibition is reported as 91%.

Compound `Cc1cc(N[C@@H](CC(C)C)C(=O)NCCOc2ccccc2)nc(Nc2ccccc2)n1.O=C(O)C(F)(F)F` yielded an Inhibition of 93%.

In the case of `CCCC(CC)n1ccc2c3c(N)nc(N)nc3ccc21.CS(=O)(=O)O` (stereo not drawn), the Inhibition was determined as 94%.

Regarding `CN(c1ccc(NC(=O)c2cccc(F)c2)cc1)C1CCCN(Cc2cccc(O)c2)C1.O=C(O)C(F)(F)F` (stereo not drawn), the Inhibition turned out to be 85%.

In turn, `O=C(Nc1ccc(F)c(Cl)c1)NC1CCN(c2ccnc3cc(Cl)ccc23)C1.O=C(O)C(F)(F)F` (stereo not drawn) returned an Inhibition of 100%.

For the compound `COc1ccc(N2CCN(CCCCNC(=O)c3ccc(/C=C/c4ccc(Cl)c(Cl)c4)cc3)CC2)c(OC)c1`, the Inhibition was 100%.

`O=C(O)C[C@H](NC(=O)CCCNC(=O)c1cccc(-c2ccc(Cl)c(Cl)c2)c1)C(=O)O` showed an Inhibition of 91%.

Take `COc1ccc2ncc(F)c(CCN3CCC(CNC(=O)C(=O)c4c[nH]c5ccccc45)CC3)c2n1`: the Inhibition came to 100%.

Compound `N=C(N)c1ccc(Nc2nccc(Nc3nc(-c4ccccc4)cs3)n2)cc1.O=C(O)C(F)(F)F` gave an Inhibition of 96%.

The compound `CC(C)(C)c1ccc(NC(=O)c2ccc(CN3CCCN(Cc4ccsc4)CC3)cc2)cc1.O=C(O)C(F)(F)F` came in with an Inhibition of 96%.
